# Results published in the OligoGym collection.
# Assays:
# Experiment in all cases: pooled miR-30 sensor sort-seq; sequence = guide strand
# Conditions in all cases: shRNA
# [1] = target: NDUFAB1
# [2] = target: NDUFC1
# [3] = target: NEFH
# [4] = target: NEBL
# [5] = target: NLRP3
# [6] = target: NMRAL1
# [7] = target: NODAL
# [8] = target: NMUR2
# [9] = target: NOL7
# Further: reference of the scale not given here.
sequence,measurement,setting,value
TAATCTACAATTTCTTGTGGAC,sensor-assay potency score (higher = more potent),[1],-0.35
TAGATCCACAAGAAGACAGTGG,sensor-assay potency score (higher = more potent),[2],0.0941
TTTTCTTATCTTCAGCCTCTTC,sensor-assay potency score (higher = more potent),[3],-0.582
TTCAGGTGTATCTGCCACCGTG,sensor-assay potency score (higher = more potent),[4],-0.9
TATCTCTATATCCAGAGCCATC,sensor-assay potency score (higher = more potent),[3],-1.97
TACAATTTAAATACAAGTCCAT,sensor-assay potency score (higher = more potent),[1],0.341
TTCGACAGCAGGTTCCTTCTTC,sensor-assay potency score (higher = more potent),[3],0.393
TGTAACTCTACCAGGAACCTGC,sensor-assay potency score (higher = more potent),[1],0.262
TGTAATCTACAATTTCTTGTGG,sensor-assay potency score (higher = more potent),[1],0.132
TTACTGAAAGCTTCTCTGGGTC,sensor-assay potency score (higher = more potent),[1],0.337
TTCATGTTGAGTGCCATCTTGC,sensor-assay potency score (higher = more potent),[4],-0.598
ACAACTGTGTAACTCTACCAGG,sensor-assay potency score (higher = more potent),[1],-1.08
TTTATGCCAATACTTATCCAGG,sensor-assay potency score (higher = more potent),[4],-1.28
TTCATTGTGTTGTTTGATGAGA,sensor-assay potency score (higher = more potent),[2],-0.384
TTGTACTCTAAAATATCTTCAT,sensor-assay potency score (higher = more potent),[2],-0.343
TTGGTGTCTTTTTTCTCCGGTG,sensor-assay potency score (higher = more potent),[3],-0.602
TTTACAACTCAACAGATGGTGA,sensor-assay potency score (higher = more potent),[2],-0.815
TTTGGGTTTAGCGTCTTCCTTC,sensor-assay potency score (higher = more potent),[3],-0.21
TTTTGTACTCTAAAATATCTTC,sensor-assay potency score (higher = more potent),[2],-0.163
TTGTTTGATGAGATAGATCCAC,sensor-assay potency score (higher = more potent),[2],-0.545
TTTGATGAGATAGATCCACAAG,sensor-assay potency score (higher = more potent),[2],-1.07
TTTGTACTTGACCTGACTCTGC,sensor-assay potency score (higher = more potent),[4],-0.0804
AAGCTGTAGAACTTCTCGCAGT,sensor-assay potency score (higher = more potent),[5],-0.94
TTTTGGAACAGGTTCATCCTCA,sensor-assay potency score (higher = more potent),[5],-0.144
TTCTGCACCTTGCAGCCTCAGC,sensor-assay potency score (higher = more potent),[6],-0.852
TTGATGTTCTCCAGGCCGCTGT,sensor-assay potency score (higher = more potent),[6],-0.625
TTTCAGCAGACTCTGGATGTAT,sensor-assay potency score (higher = more potent),[7],-0.374
TTGTTGACTGATTTTCTGCAGG,sensor-assay potency score (higher = more potent),[8],-0.441
TTGTTCTTGACATCTGTTCACT,sensor-assay potency score (higher = more potent),[8],-0.626
TTATTTACAGTAGTCCTGTTGG,sensor-assay potency score (higher = more potent),[9],-0.0686
TAACTTCTTTCACCTTTCCTGG,sensor-assay potency score (higher = more potent),[9],-0.398
TTCAGTAAAGAGAACATCCAGC,sensor-assay potency score (higher = more potent),[7],0.203
TTGGAGAATACATGAAAGCTAT,sensor-assay potency score (higher = more potent),[7],-0.351
TCTGCCATTATCCACATACAGC,sensor-assay potency score (higher = more potent),[7],-1.71
TTAACTTCTTTCACCTTTCCTG,sensor-assay potency score (higher = more potent),[9],-0.368
TTGAACACAGCAGCCAGGGATT,sensor-assay potency score (higher = more potent),[8],-1.59
TCGGGTCACCACTCGAACCTTG,sensor-assay potency score (higher = more potent),[6],-0.891
TAAAGAACTCATGCACTTGTGC,sensor-assay potency score (higher = more potent),[7],0.25
TGTACTTTAACTTTCTTGGAGT,sensor-assay potency score (higher = more potent),[9],-0.613
TTAGTCTGTGAAGCTGTGGTTA,sensor-assay potency score (higher = more potent),[9],-0.246
TTGGGGACCTATATCTTCGGTC,sensor-assay potency score (higher = more potent),[8],-0.773
TGATCTAGGAGCACTCTGCCAT,sensor-assay potency score (higher = more potent),[7],-0.476
TTGGCATCGTGCACGACCTTGC,sensor-assay potency score (higher = more potent),[6],0.214
TTGGTCACGATGAAGGTGGCGT,sensor-assay potency score (higher = more potent),[6],-0.0574
TAGTCCTCAGGAGTCATCTTGG,sensor-assay potency score (higher = more potent),[6],-0.467
TTGACTGATTTTCTGCAGGGTC,sensor-assay potency score (higher = more potent),[8],-0.256
TACTTCTGCACCTTGCAGCCTC,sensor-assay potency score (higher = more potent),[6],-0.418
TACTCCTCGGCCGTGTGCCTGC,sensor-assay potency score (higher = more potent),[6],-0.836
TTCTTGACATCTGTTCACTAGA,sensor-assay potency score (higher = more potent),[8],-0.341
TTCGTAGTCCTCAGGAGTCATC,sensor-assay potency score (higher = more potent),[6],-1.71
TGGATCTTCTAGTTTCTGCTGG,sensor-assay potency score (higher = more potent),[8],0.385
ATGTATGCATGGTTGGTCGGAT,sensor-assay potency score (higher = more potent),[7],-0.818
TTTGAATATTTGCATTCCCTTC,sensor-assay potency score (higher = more potent),[8],-0.976
TAACGTTTCAGCAGACTCTGGA,sensor-assay potency score (higher = more potent),[7],1.03
TGTCTTTATGGTGATCTAGGAG,sensor-assay potency score (higher = more potent),[7],-0.744
TTATCCACATACAGCATGCTCA,sensor-assay potency score (higher = more potent),[7],-0.807
TTTTGTACTTTAACTTTCTTGG,sensor-assay potency score (higher = more potent),[9],-0.17
TACATGAGTTGTAAGAGCCATT,sensor-assay potency score (higher = more potent),[8],-0.996
TTTATGGTGATCTAGGAGCACT,sensor-assay potency score (higher = more potent),[7],-0.921
TAGTTTGTTCTTGACATCTGTT,sensor-assay potency score (higher = more potent),[8],-0.227
